A word on the AC50: it is the concentration giving half of the maximal activity seen.

Structures are written as SMILES. Where “and” joins values, the source holds several entries; their conditions need not be identical. Equal entries are not always repeated. Calls of active or inactive are those of the source. Rule for the calls: active = hit-call score of the fitted dose curve at least 0.9, where 1 is the maximum; inactive = score below 0.9.

The experiment in a line: BSK_3C_uPAR: BioMAP Diversity Plus: 3C Assay for Urokinase-type plasminogen activator receptor (uPAR) Biomarker Activity (AID 2282998). Particulars: BioMAP 3C HUVEC, uPAR biomarker ELISA; actives raise or lower the signal. The method, then:
BSK_3C is a cell-based, multiplexed-readout assay that uses umbilical vein endothelium, a human vascular primary cell, with measurements taken at 24 hours after chemical dosing in a 96-well plate.BSK_3CAR is an assay component measured in the BSK_3C assay. It measures uPAR antibody related to regulation of gene expression using ELISA technology.Data from the assay component BSK_3CAR was analyzed into 1 assay endpoint. This assay endpoint, BSK_3CAR, was analyzed with bidirectional fitting relative to DMSO as the negative control and baseline of activity. Using a type of binding reporter, gain or loss-of-signal activity can be used to understand changes in the signaling as they relate to the gene PLAUR. Furthermore, this assay endpoint can be referred to as a primary readout, because this assay has produced multiple assay endpoints where this one serves a signaling function. To generalize the intended target to other relatable targets, this assay endpoint is annotated to the cytokine intended target family, where the subfamily is plasmogen activator.
The levels of cell surface (or secreted, indicated by the prefix "s") biomarker endpoints were measured by ELISA. Overt cytotoxicity to cells in confluent adherent cultures (all systems other than the BT system) was assessed by measuring total protein levels using sulforhodamine B (SRB) staining in parallel cultures at the time of biomarker measurements, indicated as SRB endpoints. For proliferation assays for adherent cell types, individual cell types are cultured at sub-confluence and relative cell numbers quantified by SRB staining at time points optimized for each system (48 h: 3C and CASM3C systems; 72 h: BT and HDF3CGF systems; 96 h: SAg system). SRB was performed by staining cells with 0.1% SRB after fixation with 10% TCA and reading wells at 560 nm.Viability and proliferation of PBMC (T cells) was quantified by Alamar Blue reduction for the SAg and BT systems. For PBMC viability (referred to as PBMC Cytotoxicity within the assay endpoint names), cells were plated (75,000/well in a 96-well plate) and then chemical samples added for 1 h before addition of activators, SEB and TSST-1 (20 ng/mL final concentration each). Cells were incubated for 90 h. Then, Alamar Blue (20 uL/well) (Invitrogen, Cat DAL1100) was added for 6 h, and the plates were read with a fluorescence microplate reader at 546/580 nm (excitation/emission). For PBMC proliferation, cells were plated and activated as above but incubated for only 16 h prior to addition of Alamar Blue. Plates were read after 6 h.
In general terms: In an ELISA, binding on a coated surface is turned into a signal by an enzyme label.
Take `CCCCN(CC)c1c([N+](=O)[O-])cc(C(F)(F)F)cc1[N+](=O)[O-]`: the outcome was inactive.

As for `CNc1cnn(-c2cccc(C(F)(F)F)c2)c(=O)c1Cl`, the outcome was inactive.

As to `CC(C1CC1)C(O)(Cn1cncn1)c1ccc(Cl)cc1` (stereo not given), the outcome was inactive.

Consider `CCC(CC)Nc1c([N+](=O)[O-])cc(C)c(C)c1[N+](=O)[O-]`, for which the result was inactive.

On to `CC(C)[C@H](C(=O)O[C@H](C#N)c1cccc(Oc2ccccc2)c1)c1ccc(Cl)cc1`, for which the result was inactive.

In the case of `CCCOCC(=Nc1ccc(Cl)cc1C(F)(F)F)n1ccnc1`, the AC50 is 31.7 µM (active).

Turning to `CC(Oc1cccc(Cl)c1)C(=O)O` (stereo not given), the outcome was inactive.

`O=[N+]([O-])c1cc(C(F)(F)F)c(Cl)c([N+](=O)[O-])c1Nc1ncc(C(F)(F)F)cc1Cl`: the concentration at half-maximal activity (AC50) was 1.05 µM (active) and 3.18 µM (active).

As to `CCOP(=O)(NC(C)C)Oc1ccc(SC)c(C)c1` (stereo not given), the outcome was inactive.

Regarding `CN1COCN(Cc2cnc(Cl)s2)C1=N[N+](=O)[O-]`, the outcome was inactive.

Consider `C#CCC1=C(C)C(OC(=O)C2C(C=C(C)C)C2(C)C)CC1=O` (stereo not given), for which the outcome was inactive.

`CC1=NNC(=O)N(/N=C/c2cccnc2)C1`: the outcome was inactive.

In the case of `CCc1cnc(C2=NC(C)(C(C)C)C(=O)N2)c(C(=O)O)c1` (stereo not given), the result was inactive.

As for `CCOP(=S)(OCC)Oc1cc(C)nc(C(C)C)n1`, the outcome was inactive.

As to `CC[C@H](C)[C@H]1O[C@]2(C=C[C@@H]1C)C[C@@H]1C[C@@H](C/C=C(\C)[C@@H](O[C@H]3C[C@H](OC)[C@@H](O[C@H]4C[C@H](OC)[C@@H](NC)[C@H](C)O4)[C@H](C)O3)[C@@H](C)/C=C/C=C3\CO[C@@H]4[C@H](O)C(C)=C[C@@H](C(=O)O1)[C@]34O)O2`, the AC50 is 1.93 µM (active).

`Cc1cc(C2CC2)nc(Nc2ccccc2)n1`: the outcome was inactive.

Take `Cc1nn(-c2cc(NS(C)(=O)=O)c(Cl)cc2Cl)c(=O)n1C(F)F`: the result was inactive.

For `CCCSP(=O)(OCC)SCCC`, the outcome was inactive.

With `CC(=NC#N)N(C)Cc1ccc(Cl)nc1`, the result was inactive.

In the case of `C[N+]1(C)CCCCC1`, the result was inactive.

Turning to `CCOP(=O)(OCC)Oc1cc(C)nc(C(C)C)n1`, the outcome was inactive.

Regarding `CCOC(=O)COc1cc(-c2nn(C)c(OC(F)F)c2Cl)c(F)cc1Cl`, the result was inactive.

Turning to `Cc1ccn2nc(S(=O)(=O)Nc3c(F)cccc3F)nc2n1`, the result was inactive.

Take `CSC1=N[C@@](C)(c2ccccc2)C(=O)N1Nc1ccccc1`: the AC50 is 7.46 µM (active).

With `S=C1NCCN1`, the outcome was inactive.

Take `CCC(=NOC/C=C/Cl)C1=C(O)CC(C2CCOCC2)CC1=O` (stereo not given): the outcome was inactive.

As for `O=C(O)c1cc(Oc2ccc(C(F)(F)F)cc2Cl)ccc1[N+](=O)[O-]`, the concentration at half-maximal activity (AC50) is 29.2 µM (active).

`Nc1c(Cl)cc([N+](=O)[O-])cc1Cl`: the result was inactive.

`COc1ccc(C(=CC(=O)N2CCOCC2)c2ccc(Cl)cc2)cc1OC`: the AC50 was 12.7 µM (active).

On to `CC(COc1ccc(Oc2ccccc2)cc1)Oc1ccccn1` (stereo not given), for which the AC50 is 23.6 µM (active).

In the case of `CCOP(=S)(OCC)Oc1ccc2c(C)c(Cl)c(=O)oc2c1`, the outcome was inactive.

With `CCCCOC(=O)c1ccccc1C(=O)O`, the result was inactive.

For `CCC(=O)Nc1ccc(Cl)c(Cl)c1`, the outcome was inactive.

For `CCc1cccc(CC)c1N(COC)C(=O)CCl`, the result was inactive.

As for `CCNc1nc(Cl)nc(NC(C)(C)C#N)n1`, the outcome was inactive.

For the compound `C=C(C)[C@H]1Cc2c(ccc3c2O[C@@H]2COc4cc(OC)c(OC)cc4[C@@H]2C3=O)O1`, the AC50 was 7.25 µM (active).

Take `COP(=O)(OC)OC(Br)C(Cl)(Cl)Br` (stereo not given): the AC50 is 31.7 µM (active).

For the compound `CSc1nc(NC(C)C)nc(NC(C)C)n1`, the result was inactive.

On to `CCCOc1nn(C(=O)NS(=O)(=O)c2ccccc2C(=O)OC)c(=O)n1C`, for which the AC50 is 0.0593 µM (active).

Turning to `CON=C(C(=O)OC)c1ccccc1CON=C(C)c1cccc(C(F)(F)F)c1`, the result was inactive.

The record behind these values is PubChem BioAssay (EPA / NIEHS).
